Screening data: PubChem BioAssay, National Center for Advancing Translational Sciences (NCATS)
NS1 function inh: qHTS Assay for Inhibitors of Influenza NS1 Protein Function. AID 2326, 2010. actives 0.4% (n = 270,000). Potency, µM (top dose mostly 46.1 µM), without a hit: at the highest dose activity, positive = more growth; calls by dose curve; note: potency is the fitted concentration of half-maximal effect; actives are rising curves; nearly all actives have a fitted effect of over 50% in size
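Read-out: OD600 growth recovery of NS1-expressing budding yeast. Cells grown overnight at 30C in -URA glucose medium, washed, resuspended and diluted 1:100 in 2% galactose assay medium, pH 6.0. Same strain lacking NS1 served as positive control.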
Pf growth 96h: Primary qHTS for delayed death inhibitors of the malarial parasite plastid, 96 hour incubation | AID 504834, 2011 | actives 6.9% (n = 320,000) | P. falciparum luciferase reporter growth, 96 h | Potency, µM (titrated, usually from 28.7 µM), without a hit: at the top dose activity change, negative = inhibition, usual class: inhibitors; note: potency is the fitted concentration of half-maximal effect; % is set by controls: 0 for no effect and ±100 for the full control effect
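Erythrocytes infected with luciferase-expressing P. falciparum were dispensed at 2% hematocrit and 0.05% parasitemia (final), then incubated with compounds 96 hours at 37 C in 5% CO2. Luminescence after detection reagent addition reported growth.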
Shiga toxin inh: A qHTS for Small Molecule Inhibitors of Shiga Toxin | actives 9.2% (n = 290,000) | inhibition, % at 38.7 µM | Vero cells, Shiga toxin protein synthesis inhibition reporter; in the data active = inhibition mostly above about 28%, no sharp cut-off; inactive = mostly below about 43%; note: 0% is about no effect
Giardia FBPA inh: qHTS Assay for Inhibitors of Fructose-1,6-bisphosphate Aldolase from Giardia Lamblia. A8B2U2. purified Giardia FBPA. Potency, µM (doses to about 59.6 µM), for the others: at the top dose activity, negative = inhibition, most hits filed as inhibitors. actives 0.71% (n = 290,000). AID 2451, 2010; note: potency is the fitted concentration of half-maximal effect; % is set by controls: 0 for no effect and ±100 for the full control effect; nearly all actives have a fitted effect of over 55% in size
Target sequence (A8B2U2 whole entry, looked up): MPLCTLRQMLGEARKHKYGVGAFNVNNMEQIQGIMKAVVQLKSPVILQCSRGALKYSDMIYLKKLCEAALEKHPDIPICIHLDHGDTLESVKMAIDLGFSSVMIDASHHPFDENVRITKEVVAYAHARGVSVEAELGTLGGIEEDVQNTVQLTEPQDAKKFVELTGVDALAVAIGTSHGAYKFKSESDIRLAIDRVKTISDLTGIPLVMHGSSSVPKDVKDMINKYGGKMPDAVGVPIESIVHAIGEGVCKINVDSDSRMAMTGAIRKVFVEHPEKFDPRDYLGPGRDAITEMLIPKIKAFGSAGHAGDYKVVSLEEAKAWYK
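40 nM FBPA preincubated 10 min at RT with compound (up to 57.5 uM final), then substrate plus GAPDH/TPI/NAD/arsenate coupling and diaphorase/resazurin added. Fluorescence read after 20 min at RT, 525/598 nm.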
Pf growth 48h: Primary qHTS for delayed death inhibitors of the malarial parasite plastid, 48 hour incubation; actives 5.9% (n = 310,000); Potency, µM (titrated, usually from 28.7 µM), inactives show at the top dose activity change, negative = inhibition, actives largely listed as inhibitors; AID 504832, 2011; P. falciparum luciferase growth in erythrocytes, 48 h; note: potency is the fitted concentration of half-maximal effect; % is set by controls: 0 for no effect and ±100 for the full control effect
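In quantitative HTS format, infected erythrocytes bearing luciferase-reporter parasites were treated for a single generation at 37 C. Luminescence after adding detection reagent served as the growth measure.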
Cycloheximide cs: Cycloheximide Counterscreen for Small Molecule Inhibitors of Shiga Toxin. cell reporter, cycloheximide protein synthesis inhibition counterscreen. max response, %. actives 12% (n = 300,000). AID 2314, 2010; in the data active = max response mostly above about 13%, no sharp cut-off; inactive = mostly below about 14%; note: read at 38.3 µM for the half of the compounds with a filed dose; 0% is about no effect
* hit, by the source's call; ? = inconclusive; nt = not tested or not shown; [ ] = dose if it differs, or a comment. Shown are actives, neighbours in structure and some others; about 21% of the full set was active somewhere. Unless noted, calls come from the whole dose curve; as a rule, active = well fitted curve in the direction sought with a large enough effect; inconclusive = small, poorly fitted or top-dose-only effect, or another doubt; inactive = no such curve, though single readings can be large; an effect the other way counts as inactive or inconclusive.

SMILES	NS1 function inh	Pf growth 96h	Shiga toxin inh	Giardia FBPA inh	Pf growth 48h	Cycloheximide cs
CCc1ccc2nc(SCC(=O)N3CC(=O)Nc4ccccc43)c(C#N)cc2c1	10.1%	11.7µM*	14.6	1.8%	-6.6%	-2.1
Cc1ccc(N(C(=O)c2csnn2)C(C(=O)NC2CCCCC2)c2ccncc2)c(C)c1 (configuration not stated)	-5.4%	?	7.8	1.6%	-20.0%	-2.1
COCC(=O)NCCc1nc(-c2ccccc2)cs1	1.2%	92.5%	-40.1	7.1%	8.7%	-2.8
COc1ccc(C(CNC(=O)C2CC2)N(C)C)cc1 (configuration not stated)	16.8%	0.0%	26.8*	nt	120.0%	16.7*
Cc1c(/C=N\NC(=O)c2ccc(F)cc2)cnn1C	13.4%	0.6%	26.5*	-1.7%	24.7%	16.4
Cc1ccc(-n2ncc3c(NCc4cccnc4)ncnc32)cc1C	-20.8%	59.9%	115.1*	-0.5%	118.0%	45.2*
O=[N+]([O-])c1ccc(O)c(CSc2nnnn2-c2ccccc2)c1	-27.7%	?	-7.2	14.9%	-13.7%	-1.9
CCOCCCn1c(SCC(=O)Nc2cc(C(C)(C)C)nn2-c2ccccc2)nc2ccccc2c1=O	-11.3%	?	-6.1	-5.1%	13.1µM*	1.2
COc1ccccc1CN1CC(C(=O)NCc2cc(C(C)C)no2)CCC1=O (configuration not stated)	-6.9%	-22.4%	16.7	nt	6.3%	10.2
COc1cc(/C=C(\C#N)c2nc3ccccc3[nH]2)cc(Br)c1OCc1ccc(F)cc1	17.0%	2.08µM*	-6.0	-2.6%	3.7µM*	11.3
c1csc(-c2nc3ccccc3s2)c1	-2.0%	109.8%	95.6*	-5.8%	107.7%	55.9*
CC(=O)Nc1ccc(NC(=O)c2c(C)noc2C)cc1	2.9%	?	-18.7	nt	4.65µM*	9.3
CC(C)CN(C(=O)COC(=O)CCCc1c[nH]c2ccccc12)c1c(N)n(Cc2ccccc2)c(=O)[nH]c1=O	14.1%	?	-8.5	nt	?	-1.1
Cc1ccc(/C=C/C(=O)NC2CCS(=O)(=O)C2)cc1 (configuration not stated)	nt	47.8%	14.5	2.3%	?	19.7*
CCOC(=O)COc1c(OC)cc(Cl)cc1C1Nc2ccccc2C(=O)N1c1ccccc1 (configuration not stated)	12.5%	?	-8.5	7.5%	nt	-3.0
Cc1ccccc1-n1cc(C(=O)c2cc(Cl)ccc2O)cc(C#N)c1=O	-23.5%	2.62µM*	-7.3	-1.9%	5.22µM*	-3.2
CCC(C)c1ccc(C(C)NC(=S)NCc2ccc(F)cc2)cc1 (configuration not stated)	0.9%	?	-6.1	23.7%	?	-0.6
CC1CN(C(=O)c2cc(S(=O)(=O)N(C)c3ccc(F)cc3)ccc2Cl)CC(C)O1 (configuration not stated)	20.5%	-12.8%	-12.0	nt	-19.9%	6.1
Cn1ncc2c(NNC(=O)c3ccc(O)cc3)ncnc21	nt	-1.9%	1.5	-0.3%	170.2%	15.9
COC(C1CCCCC1)C(C)C(OCc1cccc(Br)c1)C(C)CO (configuration not stated)	nt	nt	nt	-0.9%[12.9 µM]	nt	nt
CC(C)c1ccc(NC(=O)COc2nncc3ccccc23)cc1	2.5%	1.8%	42.5*	0.5%	-1.4%	24.1*
O=C(Oc1cccc(C(=S)N2CCCCC2)c1)c1ccccc1	nt	7.38µM*	19.1	-6.6%	24.5%	3.5
